Compound activity (PubChem)
Most compounds without a hit are left out; they make up all but 11% or so of the library.
AmpC inh no detg: AmpC beta-lactamase inhibition without detergent; AmpC nitrocefin hydrolysis, absorbance 480 nm, 0.0001% Triton; Potency, µM (top dose mostly 57.1 µM), for the others: top-dose activity change, negative = inhibition, hits mostly inhibitors; 0.52% of 330,000 active; AID 485341;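 note: plate controls were no compound for no effect and no enzyme for full effect; nearly all actives have a fitted effect of over 20% in size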
Target sequence (P00811 whole entry, looked up): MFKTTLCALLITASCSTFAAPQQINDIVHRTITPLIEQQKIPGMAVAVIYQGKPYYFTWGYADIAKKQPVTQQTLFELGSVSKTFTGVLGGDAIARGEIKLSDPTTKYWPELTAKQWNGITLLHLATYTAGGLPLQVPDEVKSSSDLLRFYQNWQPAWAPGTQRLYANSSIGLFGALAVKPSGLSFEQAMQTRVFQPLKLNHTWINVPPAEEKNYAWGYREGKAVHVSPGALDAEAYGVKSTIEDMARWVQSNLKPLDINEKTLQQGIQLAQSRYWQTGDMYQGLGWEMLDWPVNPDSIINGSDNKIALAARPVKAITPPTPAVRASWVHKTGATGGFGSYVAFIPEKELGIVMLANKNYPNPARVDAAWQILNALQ
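20 mM phosphate pH 7.0 + 0.01% (detergent screen) or 0.0001% Triton X-100; 5.3 nM AmpC reagent; cpd preinc 15 min RT; nitrocefin (800 uM stock) to start; A480 q20 s × 4 min; Activity was normalised to no-enzyme and no-compound control wells.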
AmpC inh detg: blocks E. coli AmpC beta-lactamase in detergent assay | AID 485294 | AmpC hydrolysis of nitrocefin, absorbance 480 nm, 0.01% Triton | P00811 | Potency, µM (doses to about 114 µM), without a hit: top-dose activity change, negative = inhibition, hits mostly inhibitors | 0.041% of 370,000 active;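 note: 0% = no-compound wells and -100% = no-enzyme wells; nearly all actives have a fitted effect of over 25% in size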
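20 mM phosphate pH 7.0 + 0.01% (detergent screen) or 0.0001% Triton X-100; 5.3 nM AmpC reagent; cpd preinc 15 min RT; nitrocefin (800 uM stock) to start; A480 q20 s × 4 min; Activity was normalised to no-enzyme and no-compound control wells.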
Pf growth 48h: P. falciparum growth inhibition at 48 hours (one generation) | P. falciparum luciferase growth in erythrocytes, 48 h | 5.9% of 310,000 active | Potency, µM (series often up to 28.7 µM), inactives show at the top dose activity change, negative = inhibition, usual class: inhibitors | AID 504832
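Erythrocytes infected with P. falciparum carrying an integrated firefly luciferase reporter (2% hematocrit, 0.1% parasitemia final) were exposed to compounds in RPMI 1640 with 0.5% Albumax at 37 C, 5% CO2. Growth inhibition was scored as reduced luminescence.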
HCV inhibitor: blocks hepatitis C virus; Huh7.5.1 HCVcc-Cre infection, luciferase reporter, 44 h; Potency, µM (top dose mostly 41.8 µM), without a hit: top-dose activity change, negative = inhibition, most hits filed as inhibitors; 3.4% of 340,000 active; AID 651820
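Infectious HCV cell culture screen: compound-treated cells (1,000/well, pre-plated 4 h) are infected with HCVcc-Cre at roughly 0.5 moi and grown 44 h. Infection is quantified by luciferase signal after 15 min substrate incubation at room temperature.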
Pf growth 96h: inhibits malaria parasite growth, 96 h | Potency, µM (series often up to 28.7 µM), for the others: at the highest dose activity change, negative = inhibition, hits mostly inhibitors | 6.9% of 320,000 active | AID 504834 | P. falciparum luciferase reporter growth, 96 h
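96 h incubation, 37 C, 5% CO2, of luciferase-reporter P. falciparum-infected RBCs (2% hematocrit, 0.05% parasitemia final) with test compounds; endpoint luminescence.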
AMA1 RON2 block: inhibitors of Plasmodium falciparum AMA1-RON2 interaction | AlphaScreen AMA1-biotinylated RON2 peptide binding | 0.2% of 360,000 active | Potency, µM (top dose mostly 58.2 µM), for inactives: top-dose activity change, negative = inhibition, most hits filed as inhibitors | AID 720542;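 note: 0% = vehicle wells and -100% = peptide control; nearly all actives have a fitted effect of over 45% in size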
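AMA1 (3D7) with his tag at 25 nM final met compounds first, then biotinylated RON2 peptide at 25 nM; detection used donor plus acceptor beads, 10 µg/mL apiece, read by AlphaScreen after 30 min at room temperature.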
* = called active by the depositor; i = inactive; ? = inconclusive; nt = no result shown; [ ] = another dose, or the depositor's remark. Calls come from the whole dose curve; as a rule, active = well fitted curve in the direction sought with a large enough effect; inconclusive = small, poorly fitted or top-dose-only effect, or another doubt; inactive = no such curve, though single readings can be large; an effect the other way counts as inactive or inconclusive. Unless noted, % is set by controls: 0 for no effect and ±100 for the full control effect; potency is the fitted concentration of half-maximal effect.

SMILES	AmpC inh no detg	AmpC inh detg	Pf growth 48h	HCV inhibitor	Pf growth 96h	AMA1 RON2 block
COc1ccc(CNC(=O)CN2C(=O)COc3ccc(S(=O)(=O)Nc4ccccc4)cc32)cc1	nt	-4%	nt	nt	nt	nt
Cn1nc(C(F)(F)F)c2cc(C(=O)Nc3ccc(C(F)(F)F)cc3)sc21	-11%	-3%	6.6µM*	?	?	3%
CCN(CC)S(=O)(=O)c1ccc(NC(=O)c2c(C)oc3ncnc(N4CCOCC4)c23)cc1	nt	0%	nt	nt	nt	nt
Cc1cc(C(=O)Nc2cccc(S(=O)(=O)N3CCOCC3)c2)c2ccccc2n1	38%	nt	nt	?	nt	-5%
Cc1nc(C(=O)NCCCO)cc2c1[nH]c1ccccc12	-28%	?	18%	?	5%	8%
CCS(=O)(=O)c1nc(S(=O)(=O)c2ccc(Cl)cc2)c(NCc2ccco2)s1	-46%	-1%	?	2%	?	-8%[11.6 µM]
COc1ccc(S(=O)(=O)N2CCN(c3nc4ccccc4nc3-n3nc(C)cc3C)CC2)cc1	-26%	0%	?	13%	9.3µM*	nt
Cc1cccc(CSc2nc3ccncc3n2CC(=O)Nc2ccc(C)c(C)c2)c1	3.2µM*	-13%	1%	-2%[8.37 µM]	3.7µM*	nt
O=C(NC(c1ccccc1)c1ccccc1)c1ccc(Br)o1	-35%	2%	?	-2%	nt	33%
Cc1ccc(NC(=O)Cn2cnc3c2c(=O)n(C)c(=O)n3C)cc1C	nt	3%	nt	nt	nt	nt
COc1ccc(-c2csc(NC(=O)c3ccc(OCC(=O)N4CCOCC4)c(OC)c3)n2)cc1	214%	-3%	-5%	?	?	-24%
Cc1cccc(-c2nc3c4ccccc4nc(N4CCN(c5cccc(Cl)c5)CC4)n3n2)c1	nt	18%	nt	nt	nt	nt
Oc1ccccc1/C=N/NC(=S)NC1CC2C=CC1C2 (centres undefined)	-36%	3%	?	-24%	0.93µM*	12%
CC(=O)N1CCN(Cc2nc3scc(-c4ccccc4)c3c(=O)[nH]2)CC1	18%	-13%	?	6%	13µM*	9%
CC(C)(C)NC(=O)Cn1cc(C#N)c2cc(Br)ccc21	-4%	-1%	5.9µM*	-2%	nt	-3%
CC(C)NC(=O)c1ccccc1-c1nc(-c2ccccc2Cl)no1	1%	?	13%	-4%	-7%	-2%
CC1Cc2ccccc2N1C(=O)CSc1nnc(-c2ccccc2)c(-c2ccccc2)n1 (centres undefined)	-20%	-5%	0%	10µM*	-7%	-20%
COc1ccc(S(=O)(=O)c2cnc3ccccc3n2)cc1	0%	-7%	?	2%	13µM*	-13%
CCn1c(=O)n(CC)c2cc(N3CCCC3)c(NC(=O)c3ccccc3C)cc21	101%	1%	?	?	9.3µM*	-10%
Cc1ccc2cc3cc(C(=O)N(C)c4ccccc4C)oc3nc2c1	nt	-1%	nt	nt	nt	nt
Brc1cnc(N2CCCC2)nc1N1CCOCC1	-8%	5%	4%	22µM*	-16%	14%
COc1ccc(S(=O)(=O)n2ccc(-c3cnc(-c4ccccc4)s3)n2)cc1	-40%	-15%	?	?	?	24%
Nc1nc(Sc2ccc([N+](=O)[O-])c3nonc23)c2[nH]cnc2n1	nt	nt	nt	2.8µM*	nt	?
O=C(O)c1ccc(Cl)c(S(=O)(=O)NCC2CCCO2)c1 (centres undefined)	5%	?	nt	17%	?	-23%
COCCN1C=C(C(=O)OC)C(c2ccccc2C(F)(F)F)C(C(=O)OC)=C1	71%	-10%	?	1%	?	55%
SMILES	AmpC inh no detg	AmpC inh detg	Pf growth 48h	HCV inhibitor	Pf growth 96h	AMA1 RON2 block
CCOC(=O)C(NCc1ccccc1OC)(NC(=O)c1ccccc1)C(F)(F)F (centres undefined)	-10%	5%	?	-4%	16%	-8%
Cc1onc(-c2ccccc2Cl)c1C(=O)Oc1cc(F)cc(F)c1	nt	-2%	nt	nt	nt	nt
COc1ccc(C(CC(=O)N2CCCCC2)c2c(OC)cc(OC)c3ccc(=O)oc23)cc1 (centres undefined)	130%	5%	?	-19%	?	-7%
CCN(CC)C(=O)CSc1nc2sc3c(c2c(=O)n1CCOC)CCC3	-8%	-8%	?	-23%	?	-1%
COc1cccc(NC(=O)CSc2nc3ccccc3cc2Cc2ccccc2)c1	-28%	-5%	3.3µM*	-11%	7.4µM*	-3%
COc1cccc2cc(C(=O)OC3CCN(C)CC3)c(=O)oc12	-46%	?	5%	5%	12µM*	11%
Cc1cccc(Nc2c([N+](=O)[O-])cc(C(=O)N3CC(=O)Nc4ccccc43)cc2[N+](=O)[O-])c1	1%	-11%	9.3µM*	?	?	?
O=C(N/N=C/c1sc(N2CCOCC2)nc1-c1ccccc1)c1ccc(O)cc1	?	-6%	?	?	?	-5%
CN(C)C(=O)c1ccc(-n2nc(C(F)(F)F)c3c2CCCC3)cc1	87%	?	2%	10µM*	?	-3%
COc1cc(NC(=S)NC(=O)c2ccccc2C)ccc1NC(=O)c1cccs1	-34%	-14%	?	2µM*	-29%	34%
Cc1ccc(NC(=O)C2CCN(c3ncnc4sc(C)c(C)c34)CC2)cc1S(=O)(=O)N(C)C	28µM*	?	4.1µM*	10µM*	4.7µM*	-3%
